Hit rate of the full screen: of about 1,200 compounds, about 210 (18%) were called active. These entries were drawn from the full list. A number with no mark means an inactive call. Cut-off read from the data, not from the text of the source: active = inhibition above about 30%; inactive = the rest.

The inhibition is the change of the read-out against control, counted positive when it falls.

The nature of the experiment: HTRF signal interference by compounds, confirmation, artefact control for SUMOylation inhibitor project, biochemical, uHTS (AID 2069). The conditions noted are these: HTRF interference counterscreen, fluorescence, at 35 µM, hits give high values.
Turning to `COc1ccc2[nH]c3c(=O)n(CCCC(=O)NC4CCC(C)CC4)c(=S)[nH]c3c2c1` (stereo unspecified), the inhibition was 6.2%.

As for `COCC(C)N1C(=O)Cc2c1nc(N)c1c(N)nc(N3CCN(c4ccccc4F)CC3)c(C#N)c21` (stereo unspecified), the inhibition was 19.1%.

For `COc1ccccc1C(=O)Nc1ccc(-c2nnn(CC(=O)NCc3ccco3)n2)cc1`, the inhibition was 13.7%.

Consider `NS(=O)(=O)c1ccc(NC2=CC(=O)C(=O)c3ccccc32)cc1`, for which the inhibition was 9.2%.

For the compound `CCOc1ccc(/C=N/NC(=O)c2cc(-c3ccco3)nc3ccccc23)cc1`, the inhibition was 15.3%.

Consider `O=C(O)/C=C\c1cn(-c2ccccc2)nc1-c1cc2ccccc2o1`, for which the inhibition is 48.1% (active).

Take `COc1cccc(OC)c1C(=O)N1CCNCC1`: the inhibition was -12.3%.

Turning to `O=C(N/N=C/c1ccc(Cl)cc1)c1nc2ccc([N+](=O)[O-])cc2c(=O)[nH]1`, the inhibition was 8.95%.

Regarding `Cc1cc(=O)[nH]c(-n2[nH]c(C)cc2=O)n1`, the inhibition is -1.85%.

Turning to `C[C@@H]1CN=C2N(CCNC(=O)CCC3CCCCC3)[C@H](Cc3ccc(O)cc3)CN21`, the inhibition is 1.3%.

Turning to `COc1cc(OC)c(/C=N/NC(=O)c2ccc(NC(C)=O)cc2)cc1Br`, the inhibition was 23.1%.

For `O=C(N/N=C/c1ccc(F)cc1)c1cc(-c2ccco2)nc2ccccc12`, the inhibition was 13%.

Consider `CCOc1cc2c(C#N)c(N3CCNCC3)nc(N)c2c(N)n1`, for which the inhibition was 47.2% (active).

Turning to `COc1cc(OC)cc(-c2nc(-c3ccccc3)no2)c1`, the inhibition is -17.7%.

`S=c1[nH]nc(-c2cccnc2)n1/N=C/C=C/c1ccco1`: the inhibition is -1.7%.

`CCOc1cc2c(C#N)c(N3CCCCC3)nc(N)c2c(N)n1`: the inhibition was 20.6%.

Turning to `COc1ccc(CCNC(=O)c2ccc3nc(-c4ccco4)c(-c4ccco4)nc3c2)cc1OC`, the inhibition was 13.3%.

As to `O=C(N/N=C/c1ccccc1)c1ccc(CN2C(=O)c3cccc4cccc2c34)cc1`, the inhibition was 38.8% (active).

In the case of `CC1=Nc2nc(N3CCCCC3)c(C#N)c3c4c(nc(c23)N1)N(c1ccc(C(C)C)cc1)C(=O)C4`, the inhibition is 15.2%.

Take `Cc1ccc(-n2nc(C)c3c2OC(N)=C(C#N)C3c2ccoc2)cc1` (stereo unspecified): the inhibition was 1.75%.

As for `COc1ccc(OC)c2c1C(=O)c1ccccc1C2=O`, the inhibition is 42.9% (active).

On to `Cn1nccc1NC(=O)Nc1cccc(Br)c1`, for which the inhibition is 46.4% (active).

Consider `CC(=O)C1=C(O)C=C(c2ccco2)CC1c1ccco1` (stereo unspecified), for which the inhibition is -2.85%.

For `Cc1ccc(C(=O)Nc2ccccc2C(=O)N2CCN(c3ccccc3)CC2)cc1`, the inhibition was -8.05%.

Take `O=C1OC(Nc2ccc3ncccc3c2)c2ccccc21` (stereo unspecified): the inhibition was 24%.

On to `Cc1ccc(C2Nc3cccc4cccc(c34)N2)s1`, for which the inhibition was -32.4%.
